Consider 29 compounds from PubChem BioAssay (NCATS).

SMILES strings stand for the structures. Inconclusive results are not listed. Where a call stands in place of a potency, no number is given. Unmarked numbers belong to inactive results. Calls of active or inactive are those of the source. Calls follow the shape of the dose curve; as a rule, active = well fitted curve in the direction sought with a large enough effect; inconclusive = small, poorly fitted or top-dose-only effect, or another doubt; inactive = no such curve, though single readings can be large; an effect the other way counts as inactive or inconclusive.

Experiment [1] has as its target Cytochrome P450 3A7 (Homo sapiens) (UniProt P24462). The experiment is described as follows: Cytochrome P450 family 3 subfamily A member 7 (CYP3A7) small molecule antagonists: luciferase biochemical qHTS assay (AID 1963596). Also: nearly all actives have a fitted effect of over 40% in size. An outline of the steps: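 Compounds were screened in qHTS format for interference with CYP3A7 turnover of a proluciferin substrate. Reactions ran 1 h at room temperature after NADPH regeneration solution was added, then luciferin product was detected by luminescence.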
On the technique in general: Quantitative high-throughput screening tests each substance at several concentrations.

Experiment [2] in a line: Cellular viability qHTS for adrenocortical cancer (ACC) cell line SW-13 (AID 1963989).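 Also: cells grown in serum-free medium with ITS supplement; nearly all actives have a fitted effect of over 65% in size.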 Particulars: SW-13 ACC cells viability, CellTiter-Glo, 48 h; activity (max response): stronger effect = lower value. An outline of the steps:
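Here, serum-free SW-13 cultures were dosed up to 46 uM. Following 48 h, ATP-dependent luminescence (CellTiter-Glo) reported viable cells, and logistic modeling produced IC50 values.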

Experiment [3] can be described thus: Cellular viability qHTS for adrenocortical cancer (ACC) cell line NCI-H295R (AID 1963990). Also: nearly all actives have a fitted effect of over 60% in size. An outline of the steps: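 Viability of NCI-H295R after 48 h of treatment (final up to 46 uM) measured through cellular ATP luminescence.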
A short description of experiment [4]: Viability qHTS for spleen associated tyrosine kinase inhibitor (SYKi) naive MV4-11 cells (AID 1963823). Also: nearly all actives have a fitted effect of over 40% in size. Also: potency is read from the fitted curve at half-maximal effect. The essentials:
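SYKi-naive MV4-11 AML cells, 500 per well, were exposed to library compounds for 72 hr at 37 C, 5% CO2. Viability was then read by CellTiter-Glo luminescence after 10 min at room temperature.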

Chain of Cytochrome P450 3A7 (Homo sapiens) (P24462 whole entry, looked up): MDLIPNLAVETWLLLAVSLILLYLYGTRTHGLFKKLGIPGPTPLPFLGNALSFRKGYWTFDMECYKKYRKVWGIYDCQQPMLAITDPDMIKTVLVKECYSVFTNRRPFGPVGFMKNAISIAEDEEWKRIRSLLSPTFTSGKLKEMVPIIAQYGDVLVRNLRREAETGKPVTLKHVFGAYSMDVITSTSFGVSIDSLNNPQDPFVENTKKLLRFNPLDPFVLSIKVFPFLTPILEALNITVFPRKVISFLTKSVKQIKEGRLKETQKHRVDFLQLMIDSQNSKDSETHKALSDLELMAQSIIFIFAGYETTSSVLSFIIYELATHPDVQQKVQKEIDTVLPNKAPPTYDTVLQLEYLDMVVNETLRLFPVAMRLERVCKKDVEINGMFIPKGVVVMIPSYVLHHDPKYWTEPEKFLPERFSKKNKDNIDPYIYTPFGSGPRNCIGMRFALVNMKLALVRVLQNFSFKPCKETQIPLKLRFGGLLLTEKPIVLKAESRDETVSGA

For `OC[C@H]1O[C@@H](Oc2ccc(O)cc2)[C@H](O)[C@@H](O)[C@@H]1O`, the Potency result in experiment [1] and in experiment [3] was “inactive” each time. The activity (max response) in experiment [2] is -0.0454%.

With `COC(=O)C1=CO[C@@H](O[C@@H]2O[C@H](CO)[C@@H](O)[C@H](O)[C@H]2O)[C@@H]2[C@@](C)(O)[C@@H](O)C[C@]12O`, the Potency result in experiment [4] was “inactive”.

Consider `CCC(CC)C(=O)Nc1sc2c(c1C#N)CCC(C(C)(C)CC)C2` (stereo unspecified), for which, in experiment [4], the Potency is 2.06 µM (active).

Turning to `CC1(C(=O)O)CCCC2(C)C3CCC4CC3(CCC12)CC4C(=O)O` (stereo unspecified), in experiment [4], the Potency result was “inactive”.

With `C=C1C(=O)OC2C=C(C)CC/C=C(\CO)CC(O)C12` (stereo unspecified), in experiment [4], the Potency was 10.3 µM (active).

As for `CC(=O)CC1CCC(C(C)C(=O)OCC(O)CO)O1` (stereo unspecified), the Potency entry in experiment [4] was “inactive”.

As for `CC1OC(O[C@H]2CC[C@@]3(C)C(CC[C@]4(C)C3CC=C3C5CC(C)(C)CC[C@]5(C(=O)OC5OC(CO)C(OC6OC(COC7OCC(O)C(O)C7O)C(O)C(O)C6O)C(O)C5O)CC[C@]34C)C2(C)C)C(O)C(O)C1OC1OCC(OC2OCC(O)C(O)C2O)C(O)C1O` (stereo partly specified), the Potency in experiment [4] is 0.155 µM (active).

For `C=C1CC23CC1(O)CCC2C1=CC2OC(=O)C(C)(C2O)C1C3C(=O)O` (stereo unspecified), the Potency result in experiment [4] is “inactive”.

With `O=C1NC(Cc2c[nH]c3ccccc23)C(=O)NC1Cc1cnc[nH]1` (stereo unspecified), the Potency entry in experiment [4] was “inactive”.

Take `O=C(/C=C/c1ccc(O)cc1)OC[C@H]1O[C@@H](O/C(=C\c2ccccc2)C(=O)O)[C@H](O)[C@@H](O)[C@@H]1O`: the Potency entry in experiment [4] is “inactive”.

For the compound `C[C@@H]1O[C@@H](O[C@H]2[C@H](OC(=O)[C@]34CCC(C)(C)C[C@H]3C3=CCC5[C@@]6(C)CC[C@H](O[C@@H]7O[C@H](CO[C@@H]8OC[C@H](O)[C@H](O)[C@H]8O[C@@H]8OC[C@@H](O)[C@H](O)[C@H]8O)[C@@H](O)[C@H](O)[C@H]7O)C(C)(C)C6CC[C@@]5(C)[C@]3(C)C[C@H]4O)O[C@H](CO)[C@@H](O)[C@@H]2O)[C@H](O[C@@H]2O[C@H](CO)[C@@H](O)[C@H](O)[C@H]2O)[C@H](O)[C@H]1O[C@@H]1OC[C@@H](O)[C@H](O[C@@H]2OC[C@@H](O)[C@H](O)[C@H]2O)[C@H]1O` (stereo partly specified), the viability (% of control) in experiment [4] is 93.4% [at 4.97 µM].

As for `CC(=O)O[C@H]1CC[C@@]2(C)C(CC[C@@H](C)[C@]23Cc2c(O)cc4c(c2O3)CN([C@@H](CCC(=O)O)C(=O)O)C4=O)C1(C)C` (stereo partly specified), in experiment [4], the Potency result was “inactive”.

Regarding `CC(=O)O[C@@]1(C)C[C@@H](O)[C@]2(O)C=CO[C@@H](O[C@@H]3O[C@H](CO)[C@@H](O)[C@H](O)[C@H]3O)[C@@H]21`, in experiment [4], the Potency result was “inactive”.

For `N#CCC(C1CCCC1)n1cc(-c2ncnc3[nH]ccc23)cn1` (stereo unspecified), the Potency in experiment [4] is 10.3 µM (active).

With `OC[C@H]1O[C@@H](O[C@@H]2OC=C[C@H]3[C@H](O)[C@@H]4O[C@]4(CO)[C@@H]23)[C@H](O)[C@@H](O)[C@@H]1O`, the Potency result in experiment [4] was “inactive”.

For `Cn1ccc(NC(=O)c2cc(Oc3ccc(C(=O)N4CCC4)c(F)c3)c3c(c2)OC(C)(C)C3)n1`, the Potency result in experiment [4] is “inactive”.

`CC(=O)SC[C@@H](Cc1ccccc1)C(=O)NCC(=O)OCc1ccccc1`: the Potency entry in experiment [4] is “inactive”.

Regarding `CC(C)=CCC/C(C)=C/CO[C@@H]1O[C@H](CO)[C@@H](O)[C@H](O)[C@H]1O`, the Potency result in experiment [4] was “inactive”.

For the compound `NC1Nc2ccccc2C1(N)CC1NC(=O)C(Cc2ccccc2)NC(=O)C(Cc2ccccc2)NC1=O` (stereo unspecified), the Potency result in experiment [4] is “inactive”.

On to `CCCCCCOc1cc2c(cc1N(C)c1ncc(C(=O)O)cn1)C(C)(C)CCC2(C)C`, for which, in experiment [4], the Potency was 23.1 µM (active).

As to `C[C@@H](c1ccccc1)N(C(N)=NC#N)c1cccc2ncccc12`, the Potency entry in experiment [4] was “inactive”.

Turning to `CC[C@@H](C)[C@H]1C(=O)O[C@H](C(C)C)C(=O)N(C)[C@@H](C(C)C)C(=O)O[C@H](C(C)C)C(=O)N(C)[C@@H](C(C)C)C(=O)O[C@H](CC(C)C)C(=O)N1C`, the Potency in experiment [4] was 1.53 µM (active).

Take `CC(C)(C)NC(=O)[C@H]1CC[C@H]2[C@@H]3CC[C@H]4NC(=O)CC[C@]4(C)[C@H]3CC[C@]12C`: the Potency entry in experiment [4] was “inactive”.

For `O=C1C(Cl)=C(N2CCOCC2)C(=O)N1c1ccc(Cl)c(Cl)c1`, the Potency in experiment [4] was 5.63 µM (active).

With `CCCCC1CCC(c2nc(-c3ccncc3)no2)CC1` (stereo unspecified), the Potency result in experiment [4] was “inactive”.

Consider `CC(C)C1=CCC(C)(O)C(OC2OC(CO)C(O)C(O)C2O)C1` (stereo unspecified), for which, in experiment [4], the Potency entry was “inactive”.

For `CC1=CC(=O)CC(C)(C)C1CCC(C)O[C@@H]1O[C@H](CO)[C@@H](O)[C@H](O)[C@H]1O` (stereo partly specified), the Potency entry in experiment [4] is “inactive”.

For `C/C=C(/C)C(=O)OC1C2OC2C2(CO2)C2C3OC(=O)C(C)C3CCC12C` (stereo unspecified), the Potency entry in experiment [4] is “inactive”.

On to `CC(C)(O)/C=C/CC(C)(O)C1C(O)CC2(C)C3CCC4C(C)(C)C(=O)CCC4(C)C3CCC12C` (stereo unspecified), for which the Potency result in experiment [4] was “inactive”.
